Laboratory results published in PubChem BioAssay (NCATS).
Results filed as inconclusive are left out. A call without a number means that no potency is given here. The source made the active and inactive calls. Calls come from the whole dose curve; as a rule, active = well fitted curve in the direction sought with a large enough effect; inconclusive = small, poorly fitted or top-dose-only effect, or another doubt; inactive = no such curve, though single readings can be large; an effect the other way counts as inactive or inconclusive.

Key:
[1] = qHTS of pediatric cancer cell lines to identify multiple opportunities for drug repurposing: Primary screen for U-2 OS cells (AID 1347096); note: nearly all actives have a fitted effect of over 50% in size
How it was run: (§1)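 Cells (500-1,000/well) in growth media were settled 5 h at 37 degrees C, then given compounds for 48 h. Viability was read as CellTiter-Glo luminescence. Primary runs used MIPE at 11 points (0.78 nM-46 µM) and NPC at 8 points (0.59 nM-46 µM); follow-ups used 11 points.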

[2] = qHTS of pediatric cancer cell lines to identify multiple opportunities for drug repurposing: Primary screen for Saos-2 cells (AID 1347097); note: nearly all actives have a fitted effect of over 40% in size; note: potency is the fitted concentration of half-maximal effect
How it was run: (§2)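 Cells plated at 500-1,000/well in growth medium, compounds added after 5 h. MIPE tested at 11 points (from 0.78 nM), NPC at 8 points (from 0.59 nM). CellTiter-Glo luminescence after 48 h; concentration-response curves from primary screen.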

[3] = qHTS of pediatric cancer cell lines to identify multiple opportunities for drug repurposing: Primary screen for LAN-5 cells (AID 1347100); note: potency is the fitted concentration of half-maximal effect
How it was run: as §1

[4] = qHTS of pediatric cancer cell lines to identify multiple opportunities for drug repurposing: Primary screen for BT-12 cells (AID 1347101); note: nearly all actives have a fitted effect of over 25% in size; note: potency is the fitted concentration of half-maximal effect
How it was run: (§3)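 Cells (500-1,000/well) rested 5 h, then received compounds for 48 h; metabolically active cells were measured by CellTiter-Glo luminescence. Final concentrations spanned up to 46 µM (MIPE, 11-point) or 0.59 nM-46 µM (NPC, 8-point) in primary screens, 11-point in follow-ups.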

[5] = qHTS of pediatric cancer cell lines to identify multiple opportunities for drug repurposing: Primary screen for Rh18 cells (AID 1347102); note: nearly all actives have a fitted effect of over 65% in size; note: potency is the fitted concentration of half-maximal effect
How it was run: as §1

[6] = qHTS of pediatric cancer cell lines to identify multiple opportunities for drug repurposing: Primary screen for OHS-50 cells (AID 1347103); note: nearly all actives have a fitted effect of over 40% in size; note: potency is the fitted concentration of half-maximal effect
How it was run: as §3

[7] = qHTS of pediatric cancer cell lines to identify multiple opportunities for drug repurposing: Primary screen for MG 63 (6-TG R) cells (AID 1347105); note: nearly all actives have a fitted effect of over 50% in size; note: potency is the fitted concentration of half-maximal effect
How it was run: as §2

[8] = qHTS of pediatric cancer cell lines to identify multiple opportunities for drug repurposing: Primary screen for control Hh wild type fibroblast cells (AID 1347106); note: nearly all actives have a fitted effect of over 55% in size; note: potency is the fitted concentration of half-maximal effect
How it was run: as §1

[9] = qHTS of pediatric cancer cell lines to identify multiple opportunities for drug repurposing: Primary screen for Rh30 cells (AID 1347107); note: nearly all actives have a fitted effect of over 75% in size; note: potency is the fitted concentration of half-maximal effect
How it was run: as §1

[10] = qHTS of pediatric cancer cell lines to identify multiple opportunities for drug repurposing: Primary screen for Rh41 cells (AID 1347108); note: nearly all actives have a fitted effect of over 70% in size; note: potency is the fitted concentration of half-maximal effect
How it was run: as §2

[11] = qHTS of pediatric cancer cell lines to identify multiple opportunities for drug repurposing: Primary screen for SK-N-SH cells (AID 1347098); note: nearly all actives have a fitted effect of over 65% in size; note: potency is the fitted concentration of half-maximal effect
How it was run: as §3

[12] = qHTS of pediatric cancer cell lines to identify multiple opportunities for drug repurposing: Primary screen for NB1643 cells (AID 1347099); note: nearly all actives have a fitted effect of over 50% in size; note: potency is the fitted concentration of half-maximal effect
How it was run: as §2

[13] = qHTS of pediatric cancer cell lines to identify multiple opportunities for drug repurposing: Primary screen for RD cells (AID 1347104); note: nearly all actives have a fitted effect of over 55% in size; note: potency is the fitted concentration of half-maximal effect
How it was run: as §2

[14] = qHTS of pediatric cancer cell lines to identify multiple opportunities for drug repurposing: Confirmatory screen for NB1643 cells (AID 1347109); note: nearly all actives have a fitted effect of over 45% in size; note: potency is the fitted concentration of half-maximal effect
How it was run: as §1

[15] = qHTS of pediatric cancer cell lines to identify multiple opportunities for drug repurposing: Confirmatory screen for A673 cells (AID 1347110);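 note: cells exposed to compound for 48 h before the viability read; nearly all actives have a fitted effect of over 65% in size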; note: potency is the fitted concentration of half-maximal effect
How it was run: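 A673 cells at 500-1,000 cells/well were dosed 5 h after plating, in dilution series up to 46 uM final; primary runs used 8 or 11 points and confirmatory runs used 11 points. Viability was read by CellTiter-Glo luminescence after 48 h, against DMSO and 2.3 uM bortezomib controls.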

[16] = qHTS of pediatric cancer cell lines to identify multiple opportunities for drug repurposing: Confirmatory screen for BT-12 cells (AID 1347112); note: nearly all actives have a fitted effect of over 55% in size; note: potency is the fitted concentration of half-maximal effect
How it was run: as §1

[17] = qHTS of pediatric cancer cell lines to identify multiple opportunities for drug repurposing: Confirmatory screen for DAOY cells (AID 1347114); note: nearly all actives have a fitted effect of over 65% in size; note: potency is the fitted concentration of half-maximal effect
How it was run: (§4)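 Viability measured as metabolically active cells via CellTiter-Glo luminescence following 48 hours of compound exposure, 11-point dilutions in confirmatory testing. 500-1,000 cells/well plated 5 hours before dosing; controls were DMSO and 2.3 µM bortezomib.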

[18] = qHTS of pediatric cancer cell lines to identify multiple opportunities for drug repurposing: Confirmatory screen for SJ-GBM2 cells (AID 1347116); note: nearly all actives have a fitted effect of over 60% in size
How it was run: as §4

[19] = qHTS of pediatric cancer cell lines to identify multiple opportunities for drug repurposing: Confirmatory screen for BT-37 cells (AID 1347117); note: nearly all actives have a fitted effect of over 55% in size; note: potency is the fitted concentration of half-maximal effect
How it was run: as §1

[20] = qHTS of pediatric cancer cell lines to identify multiple opportunities for drug repurposing: Confirmatory screen for TC32 cells (AID 1347118); note: potency is the fitted concentration of half-maximal effect
How it was run: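 Luminescent ATP read-out (CellTiter-Glo) of metabolically active TC32 cells after 48 h exposure. Concentration-response curves came from 11-point (MIPE, 0.78 nM–46 µM) or 8-point (NPC, 0.59 nM–46 µM) primary titrations; follow-up used 11 points.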

With `CC[C@@H](C(N)=O)N1CCCC1=O` the Potency [1] was “inactive”, the Potency [2] was “inactive” and the Potency [3] was “inactive”. The Potency [4] was “inactive”, the Potency [5] was “inactive” and the Potency [6] was “inactive”. The Potency [7] was “inactive”, the Potency [8] was “inactive” and the Potency [9] was “inactive”. The Potency [10] was “inactive”.
With `CC(C)[C@H]1C(=O)N[C@H](CO)Cc2c[nH]c3cccc(c23)N1C` the Potency [1] was “inactive”, the Potency [11] was “inactive” and the Potency [12] was “inactive”. For the same compound, the Potency [4] was “inactive”, the Potency [5] was “inactive” and the Potency [13] was “inactive”. The Potency [9] was “inactive” and the Potency [10] was “inactive”.
For `CC(=O)OCC1=C(C(=O)O)N2C(=O)[C@@H](N)[C@@H]2SC1`, the Potency [1] was “inactive”, the Potency [2] was 0.935 µM (active) and the Potency [4] was 1.37 µM (active). For the same compound, the Potency [5] was “inactive”, the Potency [6] was 1.37 µM (active) and the Potency [7] was “inactive”. The Potency [8] was “inactive”, the Potency [9] was “inactive” and the Potency [10] was “inactive”.
In the case of `CN1[C@H]2CC(O)C[C@H]1[C@H]1O[C@H]12` (stereo partly drawn), the Potency [1] was “inactive”, the Potency [2] was 13.2 µM (active) and the Potency [12] was 20.9 µM (active). For the same compound, the Potency [4] was 19.3 µM (active), the Potency [6] was 9.68 µM (active) and the Potency [7] was 14.8 µM (active). The Potency [8] was “inactive”, the Potency [9] was 23.5 µM (active) and the Potency [10] was 23.5 µM (active).
For `CN(C)NC(=O)CCC(=O)O`, the Potency [1] was “inactive”, the Potency [11] was “inactive” and the Potency [3] was “inactive”. For the same compound, the Potency [4] was “inactive”, the Potency [5] was “inactive” and the Potency [13] was “inactive”. The Potency [7] was “inactive” and the Potency [9] was “inactive”.
In the case of `c1cc2ccc3cccc4ccc(c1)c2c34`, the Potency [1] was “inactive”, the Potency [11] was “inactive” and the Potency [12] was “inactive”. For the same compound, the Potency [3] was “inactive”, the Potency [5] was “inactive” and the Potency [6] was “inactive”. For the same compound, the Potency [13] was “inactive”, the Potency [7] was “inactive” and the Potency [8] was “inactive”. The Potency [9] was “inactive” and the Potency [10] was “inactive”.
With `Cc1ccccc1-n1c(Cn2ncc3c(N)ncnc32)nc2cccc(C)c2c1=O` the Potency [1] was “inactive”, the Potency [2] was 0.0083 µM (active) and the Potency [4] was 0.0122 µM (active). For the same compound, the Potency [5] was “inactive”, the Potency [6] was 0.0069 µM (active) and the Potency [8] was “inactive”. The Potency [10] was 0.935 µM (active), the Potency [14] was 0.522 µM (active) and the Potency [15] was “inactive”. The Potency [16] was 18.5 µM (active), the Potency [17] was “inactive” and the Potency [18] was “inactive”. The Potency [19] was 0.293 µM (active) and the Potency [20] was 1.85 µM (active).
In the case of `O=C1C=CC[C@@H]2[C@H]3CCCN4CCC[C@@H](CN12)[C@@H]34`, the Potency [1] was “inactive”, the Potency [2] was “inactive” and the Potency [8] was “inactive”.
In the case of `COc1ccc2c(c[n+](C)c3c4cc5c(cc4ccc23)OCO5)c1OC`, the Potency [2] was 9.35 µM (active), the Potency [11] was 12.1 µM (active) and the Potency [12] was 7.43 µM (active). The Potency [3] was 8.33 µM (active), the Potency [5] was 8.33 µM (active) and the Potency [6] was 8.63 µM (active). The Potency [13] was 10.5 µM (active), the Potency [8] was 26.4 µM (active) and the Potency [9] was 20.9 µM (active). For the same compound, the Potency [10] was 10.5 µM (active).
With `Nc1ccc(N=Nc2ccccc2)cc1` the Potency [2] was “inactive”, the Potency [3] was 38.6 µM (active) and the Potency [8] was “inactive”. For the same compound, the Potency [10] was “inactive”.
For `CC(C)(C)C(O)C(Oc1ccc(Cl)cc1)n1cncn1` (stereo not drawn), the Potency [1] was “inactive”, the Potency [12] was “inactive” and the Potency [3] was “inactive”. The Potency [5] was “inactive”, the Potency [13] was “inactive” and the Potency [8] was “inactive”. The Potency [10] was “inactive”, the Potency [14] was “inactive” and the Potency [15] was “inactive”. The Potency [16] was “inactive”, the Potency [17] was “inactive” and the Potency [18] was “inactive”. For the same compound, the Potency [19] was “inactive” and the Potency [20] was “inactive”.
In the case of `COc1ccc(C(=O)c2c(C)n(CCN3CCOCC3)c3cc(I)ccc23)cc1`, the Potency [2] was 18.7 µM (active), the Potency [12] was 14.8 µM (active) and the Potency [6] was 19.3 µM (active). The Potency [13] was 18.7 µM (active), the Potency [8] was “inactive” and the Potency [9] was “inactive”. For the same compound, the Potency [10] was 18.7 µM (active), the Potency [15] was 26.1 µM (active) and the Potency [17] was 18.5 µM (active).
With `C[C@]12CC[C@H]3[C@@H](CCC4=CC(=O)CC[C@@]43C)[C@H]1CC[C@H]2OC(=O)CCC1CCCC1` the Potency [1] was “inactive”, the Potency [12] was “inactive” and the Potency [3] was “inactive”. For the same compound, the Potency [4] was “inactive”, the Potency [5] was “inactive” and the Potency [6] was “inactive”. For the same compound, the Potency [7] was “inactive”, the Potency [8] was “inactive” and the Potency [10] was “inactive”.
